The nature of this experiment: supercomplex reporter luminescence per Hoechst cell count – Hoechst nuclei count (AID 1645838).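 For all read-outs here: control cybrid cells.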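 For z-score: higher means more mitochondrial supercomplex formation.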 To be noted: Cells, luminescence/Hoechst cell count ratio; for z-score: stronger effect = higher value; for cell count: measured here: cell number, Hoechst nuclei count.
The mark [1] stands for this setting: library stock concentration (final well concentration not given) 46 uM.
The mark [2] stands for this setting: library stock concentration (final well concentration not given) 278 uM.
[3] abbreviates: library stock concentration (final well concentration not given) 1.67 mM.
[4] abbreviates: library stock concentration (final well concentration not given) 80 uM.
[5] abbreviates: library stock concentration (final well concentration not given) 400 uM.
The mark [6] stands for this setting: library stock concentration (final well concentration not given) 2 mM.
[7] abbreviates: library stock concentration (final well concentration not given) 10 mM.

Several values for one entry are separate records, joined by “and”; a condition that tells them apart may be missing. Equal values may be shown once. The campaign covered roughly 2,000 compounds. About 100 (5%) were called active. This is one part of a sample in which actives are shown more often than they occur. Cut-off read from the data, not from the text of the source: active = z-score above about 2; inactive = the rest. Some structures have more than one record in an assay (separate samples or runs), and their calls can disagree.

`CCCCCCCCCCCCCCCC(=O)OC[C@@H](O)COP(=O)([O-])OCC[N+](C)(C)C`: the outcome is “inactive; censored for cell count”.

Take `COc1cc(Nc2c(C#N)cnc3cc(OCCCN4CCN(C)CC4)c(OC)cc23)c(Cl)cc1Cl`: the outcome (library stock 10 mM) was “inactive; censored for cell count”. The z-score is -0.0511 (inactive) under setting [1], 0.0803 (inactive) under setting [2] and 2.12 (active) under setting [3]. In addition, the cell count is, setting by setting: under setting [1], 5680; under setting [2], 5890; under setting [3], 3280.

For `COc1cc2ncnc(Nc3ccc(F)c(Cl)c3)c2cc1OCCCN1CCOCC1`, the z-score is, setting by setting: under setting [4], 0.183 (inactive); under setting [5], 0.0655 (inactive); under setting [6], 0.641 (inactive); under setting [7], 1.23 (inactive). Further, the cell count came out at 5740 under setting [4], 5370 under setting [5], 5790 under setting [6] and 4940 under setting [7].

`COc1cc2c(Oc3ccc4[nH]c(C)cc4c3F)ncnc2cc1OCCCN1CCCC1`: the z-score was -0.259 (inactive) under setting [1], -0.207 (inactive) under setting [2], -0.199 (inactive) under setting [3] and 0.419 (inactive) under setting [7]. Besides, the cell count reads like this: under setting [1], 4900; under setting [2], 4920; under setting [3], 4790; under setting [7], 3820.

As for `CC1CN(Cc2ccccc2)CC1c1nc2c(cnn2C2CCOCC2)c(=O)[nH]1` (stereo unspecified), the z-score is, setting by setting: under setting [4], -0.245 (inactive); under setting [5], -0.201 (inactive); under setting [6], -0.281 (inactive); under setting [7], -0.05 (inactive). For the same compound, the cell count by setting is: under setting [4], 6480; under setting [5], 6460; under setting [6], 6500; under setting [7], 5630.

With `CCCCCOc1ccccc1C(O)CC#CCCCC(=O)OC` (stereo unspecified), the z-score was -0.738 (inactive) and the cell count is 4890.

With `COc1cc(C)c(Sc2cnc(NC(=O)c3ccc(CNC(C)C(C)C)cc3)s2)cc1C(=O)N1CCN(C(C)=O)CC1` (stereo unspecified), the outcome (library stock 10 mM) is “inactive; censored for cell count”. The z-score is -0.488 (inactive) under setting [4], -0.307 (inactive) under setting [5] and 0.194 (inactive) under setting [6]. The cell count stood at 4600 under setting [4], 4380 under setting [5] and 4120 under setting [6].

On to `CC(CSC(=O)c1ccccc1)C(=O)N1CC(Sc2ccccc2)CC1C(=O)O` (stereo unspecified), for which the z-score reads like this: under setting [4], -0.846 (inactive); under setting [5], -0.854 (inactive); under setting [6], -0.642 (inactive); under setting [7], -0.914 (inactive). The cell count was 6770 under setting [4], 5990 under setting [5], 6700 under setting [6] and 6110 under setting [7].

In the case of `CCCCC[C@H](O)/C=C/[C@@H]1[C@@H](C/C=C\CCCC(=O)N(CC)CC)[C@@H](O)C[C@H]1O`, the z-score was -1.04 (inactive) and the cell count is 5830.

On to `NC(=O)c1noc(C(CCCC2CCCCC2)CC(=O)NO)n1` (stereo unspecified), for which the z-score is -0.365 (inactive) under setting [1], -0.421 (inactive) under setting [2], -0.0342 (inactive) under setting [3] and 2.42 (active) under setting [7]. In addition, the cell count reads like this: under setting [1], 6320; under setting [2], 6380; under setting [3], 5390; under setting [7], 2560.

In the case of `C=C1C(=O)O[C@H](CCCCCCCC)[C@H]1C(=O)O`, the z-score is -0.4 (inactive) and the cell count was found to be 5960.

`CCCCC/C=C\CCCCCCCCCCCCC(=O)O`: the z-score was -0.87 (inactive) and the cell count came out at 5480.

`COc1ccc(CCCOC(Cn2ccnc2)c2ccc(OC)cc2)cc1` (stereo unspecified): the z-score is 0.304 (inactive) and the cell count came out at 4930.

Regarding `CN(C)CCCCCCOc1ccc(-n2ccnc2)cc1`, the z-score is 2.07 (active) and 0.161 (inactive); the cell count was 4900 and 5850.

On to `NC(=O)C(c1ccccc1)(c1ccc(F)cc1)c1ccc(F)cc1`, for which the z-score under setting [1] is -0.117 (inactive), the z-score under setting [2] is 0.34 (inactive), the z-score under setting [3] was -0.0437 (inactive) and the z-score under setting [7] is 0.799 (inactive). The cell count is, setting by setting: under setting [1], 6820; under setting [2], 6540; under setting [3], 6770; under setting [7], 6720.

Take `O=C1C(Nc2ccccc2)=CC(=O)c2ncccc21`: the z-score is 0.666 (inactive) and the cell count amounted to 3000.

As to `O=C(NNS(=O)(=O)c1ccccc1C(F)(F)F)c1cc2cc(Cl)ccc2o1`, the z-score under setting [1] is -0.12 (inactive), the z-score under setting [2] is -0.121 (inactive), the z-score under setting [3] was -0.307 (inactive) and the z-score under setting [7] was -0.0108 (inactive). In addition, the cell count came to 7080 under setting [1], 6790 under setting [2], 7310 under setting [3] and 6850 under setting [7].

Consider `CC=C(C)C(=O)OC1C(C)=C[C@]23C(=O)C(C=C(CO)C(O)[C@]12O)C1C(CC3C)C1(C)C` (stereo partly specified), for which the z-score is 1.37 (inactive) under setting [1], 1.94 (inactive) under setting [2], 1.83 (inactive) under setting [3] and 1.83 (inactive) under setting [7]. Besides, the cell count reads like this: under setting [1], 6280; under setting [2], 6170; under setting [3], 6240; under setting [7], 5670.

Take `CCCCCCCCCCCCCCCC(=O)NC[C@@H](C)O`: the z-score was -0.297 (inactive) and the cell count turned out to be 5690.

With `CCCCC/C=C\C=C1\C(=O)CC[C@@H]1C/C=C\CCCC(=O)O`, the z-score was -0.163 (inactive) and the cell count is 5580.

Turning to `COc1ccc(C(=O)CC2(O)C(=O)Nc3c(Cl)ccc(Cl)c32)cc1` (stereo unspecified), the outcome (library stock 10 mM) was “inactive; censored for cell count”. The z-score reads like this: under setting [1], -0.53 (inactive); under setting [2], 0.329 (inactive); under setting [3], 3.41 (active). In addition, the cell count is, setting by setting: under setting [1], 7260; under setting [2], 5870; under setting [3], 2920.

On to `COc1ccc(C(=O)C(=O)c2ccc(OC)cc2)cc1`, for which the z-score under setting [4] is -0.606 (inactive), the z-score under setting [5] is -0.661 (inactive), the z-score under setting [6] is -0.561 (inactive) and the z-score under setting [7] is -0.758 (inactive). Also, the cell count under setting [4] amounted to 5520, the cell count under setting [5] stood at 5760, the cell count under setting [6] was found to be 5480 and the cell count under setting [7] came out at 5880.

For the compound `COc1ccc(C(=O)O)cc1`, the z-score reads like this: under setting [4], -0.451 (inactive); under setting [5], -0.128 (inactive); under setting [6], -0.287 (inactive); under setting [7], -0.368 (inactive). The cell count was found to be 6090 under setting [4], 5780 under setting [5], 5670 under setting [6] and 5840 under setting [7].

On to `CCCCCCCCCCCCC(O)C(=O)O` (stereo unspecified), for which the z-score was -0.554 (inactive) and the cell count turned out to be 5820.

As for `CCCCC[C@@H](O)/C=C/[C@@H]1[C@@H](C/C=C\CCCC(=O)O)[C@@H](O)C[C@H]1O`, the z-score is -0.443 (inactive) and the cell count came to 5100.

Turning to `CCCCC[C@H](O)CC[C@H]1[C@H](O)CC(=O)[C@@H]1CCCCCCC(=O)O`, the z-score is 0.391 (inactive) and the cell count came to 5410.
